The values that follow come from PubChem BioAssay AID1794844 (National Center for Advancing Translational Sciences (NCATS), 2023).

Hit rate of the full screen: of about 2,800 compounds, fewer than 10 were called active. Roughly 7% stayed inconclusive and do not appear here. Calls come from the whole dose curve; as a rule, active = well fitted inhibition curve with a large enough effect; inconclusive = small, poorly fitted or top-dose-only effect; inactive = no such curve, though single readings can be large or run the other way. The list is a sample of the results. Where a call stands in place of a potency, no number is given.
Potency is the fitted concentration of half-maximal effect.

Chain of Metallo-beta-lactamase type 2 (Klebsiella pneumoniae) (C7C422 whole entry, looked up): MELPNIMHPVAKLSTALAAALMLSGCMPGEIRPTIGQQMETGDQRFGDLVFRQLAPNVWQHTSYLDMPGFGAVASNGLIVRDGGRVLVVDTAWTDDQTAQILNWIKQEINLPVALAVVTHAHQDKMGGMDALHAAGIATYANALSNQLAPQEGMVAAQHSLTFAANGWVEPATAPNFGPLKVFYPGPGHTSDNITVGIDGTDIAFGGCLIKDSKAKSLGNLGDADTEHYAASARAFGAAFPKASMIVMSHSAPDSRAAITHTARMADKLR

The target of this assay is Metallo-beta-lactamase type 2 (Klebsiella pneumoniae) (UniProt C7C422). Description: qHTS to identify inhibitors of the New Delhi Metallo-beta-lactamase (NDM): Nitrocefin screen against the machine-based learning selections. Particulars: NDM-1 enzyme, nitrocefin hydrolysis, absorbance 485 nm; series mostly up to 38.4 µM. From the text:
Assay Submitter (PI): James Inglese Ph.D., Patricia Dranchak Ph.D., Mahesh Aitha Ph.D. Assay Development and Screening Technology Laboratory (ADST) National Center for Advancing Translational Sciences (NCATS), Rockville, MD National Institute of Health (NIH), Bethesda, Maryland The metallo-beta-lactamases (MBL) are a main antibiotic resistance mechanism evolved by bacteria. There is an urgent clinical need for MBL inhibitors to mitigate this growing threat. To support a machine-based learning study, qHTS has been used to experimentally test inhibitors identified by prediction tools.
PROTOCOL TABLE (as described by Inglese et al., 2007) SEQUENCE No. (e.g., 1, 2, 3, etc.); […] (e.g., enzyme, Incubation, Reagent, etc.); VALUE; DESCRIPTION Primary Screen 1; NDM-1; 4 uL of 3 nM enzyme [2 nM final] in 50 mM HEPES (pH 7.0), 1 uM […], 0.01% Tween20; Use BioRaptr to dispense into two sets of Aurora black, clear bottom high base 1536-well plates 2; Compounds; 23 nL; Use Pin Tool (Wako) to transfer DMSO control and library compounds in DMSO 3; Incubate; >30 min 4a; Reagent; 2 uL of 50 uM nitrocefin [16.7 uM final] to one set of assay plates 4b; Reagent; 2 uL of 150 uM meropenem [50 uM final] to second set of assay plates 5a; Incubate; 15 min 5b; Incubate; 30 min 6a; Detector; Absorbance at 485 nm (bandwidth = 5 nm, 25 flashes/well) on Tecan Infinity 6b; Detector; Absorbance at 300 nm (bandwidth = 5 nm, 25 flashes/well) on Tecan Infinity NOTES (numbers refer to sequence above) 1; Column 1 of each plate received assay buffer without enzyme and columns 2-48 received enzyme for a final assay concentration of 2 nM. 2; Control plate contained DMSO in columns 1, 2, 3, and 4. 3; Compound interaction with enzyme. 4; Nitrocefin and meropenem substrates were prepared in the same assay buffer as step 1 for a final assay concentration of 16.7 uM and 50 uM, respectively, and added to all wells across respective sets of assay plates. 5; Default reader settings were applied for absorbance read at 485 nm (nitrocefin) or 300 nm (meropenem), bandwidth = 5 nm, 25 flashes/well. References: Inglese J, Shamu CE, Guy RK. 2007. Reporting data from high-throughput screening of small-molecule libraries. Nat Chem Biol. doi:10.1038/nchembio0807-438 Yasgar A, Shinn P, Jadhav A, Auld D, Michael S, Zheng W, Austin CP, Inglese J, Simeonov A. 2008. Compound Management for Quantitative High-Throughput Screening. J Lab Autom 13:79 - 89. doi:10.1016/j.jala.2007.12.004
On the technique in general: qHTS replaces the single test concentration by a dilution series.
For the molecule `COc1nc2c(cc1CNC(=O)C1CCOC1)C(=O)N(CCc1ccccn1)C2` (stereo not drawn), the Potency result is “inactive”.

Turning to `O=C(c1ccc2ncccc2c1)N1CCC2(CC1)Nc1ccccc1NC2=O`, the Potency result is “inactive”.

Regarding `COC(=O)c1ccc2nc(C[C@@H]3C[C@@H](C(C)C)[C@H](CN(C)C)C=C3C)[nH]c2c1`, the Potency entry is “inactive”.

Take `Cc1ccc(-n2nc(C)c([C@@H]3C=C[C@@H](NCc4cccc(C#N)c4)C3)c2C)cc1Cl`: the Potency result is “inactive”.

Take `CS(=O)(=O)N1CCC(C2CCN(C(=O)Cc3cccc(F)c3)C2)CC1` (stereo not drawn): the Potency entry is “inactive”.

Take `C[C@@H](c1ccccc1)N1C(=O)[C@@H]2CN(C(=O)c3ccco3)CCN2C1=O`: the Potency entry is “inactive”.

In the case of `Cc1c(CN2C[C@@H](COc3ccccc3)[C@H](C(N)=O)C2)cnn1C`, the Potency entry is “inactive”.

In the case of `Cc1noc(C)c1S(=O)(=O)N1CCCN(Cc2ccncc2)C(c2ccccc2)CC(=O)NCC1` (stereo not drawn), the Potency result is “inactive”.

As for `Cc1ccc(C(=O)NC2CCN(c3ccc(F)cc3)C2=O)s1` (stereo not drawn), the Potency entry was “inactive”.

In the case of `CCCNC(=O)NC[C@H]1O[C@@H]2C[C@@H](CC(=O)N3CCC(F)(F)C3)O[C@@H]2[C@@H]1O`, the Potency entry is “inactive”.

`O=C(Cc1c[nH]c2ncc(-c3ccc(Cl)cc3)cc12)NCc1cccnc1`: the Potency result is “inactive”.

On to `O=C(C[C@@H]1CCNC[C@@H]1Cc1cc(CC2CCCCC2)on1)NC1CC1`, for which the Potency result is “inactive”.

As for `Cn1ccc2c(C(=O)NCCc3cnc[nH]3)nc(-c3cccnc3)cc21`, the Potency result is “inactive”.

With `CN1CCOc2c(C(=O)NCCC(N)=O)cc(-c3ccccc3O)cc21`, the Potency entry was “inactive”.

In the case of `COc1ccc(-c2nnc3n2CCN(C(=O)C(C)(C)C)C3)cc1`, the Potency entry was “inactive”.

Regarding `CN1C[C@H](C(=O)NCc2ccccc2)C[C@H]1c1cccc(C(F)(F)F)c1`, the Potency entry was “inactive”.

As to `Oc1ccccc1CN1CCOC[C@H]1c1ncc(-c2cccc(Cl)c2)[nH]1`, the Potency entry is “inactive”.

With `COc1ccc(CC(=O)N2CC(CO)C3(CCNCC3)C2)cc1` (stereo not drawn), the Potency entry was “inactive”.

Take `Cc1ccc(CN2CC[C@@H]3[C@H]2C(=O)NC[C@H](CCC(=O)N2CC[C@@H](O)C2)N3C)cc1`: the Potency result was “inactive”.

Consider `O=C(c1ccoc1)N1CCCn2cc(-c3ccccc3)nc21`, for which the Potency entry is “inactive”.

As to `O=C(O)CCCC(=O)N1CCN2C(=O)c3cc(-c4ccco4)ccc3NC(=O)[C@@H]2C1`, the Potency result was “inactive”.

In the case of `COCCOc1ncccc1-c1noc([C@@H]2CCCN2CC(C)(C)C)n1`, the Potency entry was “inactive”.

For `COC(=O)[C@H]1CN(C(=O)c2cccnc2)CCN1C(=O)C1CCCCC1`, the Potency result was “inactive”.

In the case of `COCCNC(=O)[C@@H]1CCC[C@@H](NC(=O)C2CC2)CN(C)C(=O)C1`, the Potency result is “inactive”.

Turning to `CCC(C)NC(=O)CC1Sc2ncccc2N(C)C1=O` (stereo not drawn), the Potency entry is “inactive”.

As to `CN1C(=O)C(c2ccccc2)CC12CCN(C(=O)c1cccc(F)c1)CC2` (stereo not drawn), the Potency entry was “inactive”.

On to `CN1CCOc2c(C(=O)NCc3cccnc3)cc(-c3ccccc3O)cc21`, for which the Potency entry was “inactive”.

Take `CC(C)=CC(=O)N1CC[C@H](NC(=O)Nc2ccc(F)cc2F)[C@H]1C(=O)N[C@@H](Cc1cccs1)C(N)=O`: the Potency result is “inactive”.

On to `COc1cc(=O)n2c(c1C(=O)NC1CCCCCC1)CCCC2`, for which the Potency result is “inactive”.

Regarding `COc1cccc(Nc2cc3c(cn2)CN(Cc2cccnc2)CCN3)c1`, the Potency result is “inactive”.

As for `CNC(=O)C1(N2CCC[C@H]2C(=O)N2CCCC2)COC1`, the Potency entry is “inactive”.

`COc1ccccc1C(O)c1nc(Nc2ccc(C(C)C)cc2)n[nH]1` (stereo not drawn): the Potency entry was “inactive”.

Regarding `CC(C)(O)C#Cc1ccc(C(=O)N2CCC(O)(c3ccccn3)CC2)cc1`, the Potency entry is “inactive”.

For the molecule `NC(=O)C1CCCN(CCNc2cc(-c3ccccc3)nc3ccnn23)C1` (stereo not drawn), the Potency entry was “inactive”.

Turning to `Cc1ccc2nc(C)cc(C(=O)N3CCC(c4cc(CC(=O)O)[nH]n4)CC3)c2c1`, the Potency is 9.45 µM (active).

On to `Cc1cncc(C(=O)N2CC[C@@H](c3ccc4ccccc4c3)[C@H](O)C2)c1`, for which the Potency result is “inactive”.

For the molecule `C[C@@H]1CN(C(=O)Cn2ccc(=O)[nH]c2=O)C[C@@]1(O)C1CCC1`, the Potency entry was “inactive”.

As for `COc1ccccc1C(O)c1nc(Nc2ccc(Cl)cc2)n[nH]1` (stereo not drawn), the Potency entry is “inactive”.

Turning to `Fc1ccc2nc([C@H]3CCN(C4CCC4)C3)[nH]c2c1`, the Potency entry was “inactive”.

On to `O=C(Nc1ccccc1)O[C@@H]1CO[C@H]2[C@@H]1OC[C@@H]2NC(=O)c1ccc(C(F)(F)F)cc1`, for which the Potency result is “inactive”.

`COCCNC(=O)C[C@@H]1O[C@H](CNC(=O)c2cccc(F)c2)[C@@H](O)[C@H]1O`: the Potency entry was “inactive”.

On to `CC[C@H]1CN(C(=O)NC(C)C)CC[C@H]1CC(=O)N(C)CCC#N`, for which the Potency result is “inactive”.

In the case of `COC[C@H]1CCCN1C(=O)[C@@H](C)C1CC[C@@]2(C)CC[C@H](NC(=O)CC(C)(C)C)[C@@H](C)[C@@H]2[C@H]1O` (stereo partly drawn), the Potency entry is “inactive”.

Take `COc1ccc(OC)c(CN2CCC3(CC2)Nc2ccccc2NC3=O)c1`: the Potency entry was “inactive”.

`O=C1Cc2c(-c3cccc(O)c3)n[nH]c2CN1CC1CC1`: the Potency result is “inactive”.

Regarding `COc1cccc(N2C(=O)N[C@@H]3CCN(S(=O)(=O)c4ccccc4)[C@@H]3C2=O)c1`, the Potency result was “inactive”.

As to `CCCc1cc(C(=O)N[C@@H]2COCC[C@H]2Oc2ccc(C(=O)O)cc2)n[nH]1`, the Potency entry is “inactive”.

Take `CC(C)(C)CC(=O)N1CC[C@H]2CC(=O)N(Cc3cccnc3)CC[C@H]2C1`: the Potency result is “inactive”.
